# From PubChem BioAssay AID777 (Sanford-Burnham Center for Chemical Genomics, 2007)
# Screen size: about 96,000 compounds; about 19,000 (20%) were called active. A selection follows. Values without a mark were called inactive.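 How the source made its calls: active means blocking of liver enzyme CYP2C9 beyond about 50% at 5 µM (limit read from the data); inactive means the rest.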
# Target: Cytochrome P450 2C9 (Homo sapiens) (UniProt P11712)
# Assay: blockers of cytochrome P450 2C9 activity – biochemical, luminescence, ADME assay, primary screen (AID 777)
# Conditions: CYP2C9 Supersomes, luciferin-H conversion, at 5 µM, stronger effect = higher value
# Sequence of Cytochrome P450 2C9 (Homo sapiens) (P11712 whole entry, looked up): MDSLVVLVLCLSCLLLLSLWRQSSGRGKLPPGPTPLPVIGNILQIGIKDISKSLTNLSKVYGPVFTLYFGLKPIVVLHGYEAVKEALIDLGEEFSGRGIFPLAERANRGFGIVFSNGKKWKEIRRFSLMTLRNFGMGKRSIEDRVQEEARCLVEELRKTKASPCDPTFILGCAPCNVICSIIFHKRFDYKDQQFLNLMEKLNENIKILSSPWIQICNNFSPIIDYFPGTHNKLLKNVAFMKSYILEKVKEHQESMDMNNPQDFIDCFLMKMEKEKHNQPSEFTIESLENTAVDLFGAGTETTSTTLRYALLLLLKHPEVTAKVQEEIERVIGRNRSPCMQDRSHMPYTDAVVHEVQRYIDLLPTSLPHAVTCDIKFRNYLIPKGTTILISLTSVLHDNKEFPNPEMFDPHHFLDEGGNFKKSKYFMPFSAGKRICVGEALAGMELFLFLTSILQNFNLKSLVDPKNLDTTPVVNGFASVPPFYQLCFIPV
row,SMILES,inhibition
1,Cc1cc(O)ccc1-c1cnc2ccccc2n1,-7.4%
2,O=S(=O)(Nc1nccs1)c1ccc2c(c1)OCCO2,-23.3%
3,Cc1noc(C)c1COC(=O)c1cc2ccccc2cc1O,91.6% (active)
4,CCOc1ccccc1N(CC(=O)Nc1ccccc1C(=O)OC)S(C)(=O)=O,6.7%
5,CCOc1cc2[nH]c(=S)n(CCN3CCCCC3C)c(=O)c2cc1OCC (centres undefined),17.7%
6,Cc1ccc(-c2cc(C(=O)Nc3nn[nH]n3)c3ccccc3n2)c(C)c1,23.9%
7,CN1CCN(C(=O)Cn2c(C(F)(F)F)nc3ccccc32)CC1,-8.1%
8,COC(=O)c1sccc1NC(=O)c1cc(OC)c(OC)c(OC)c1,7.6%
9,COC(=O)c1ccc(OC(=O)c2nn(C)cc2Cl)c(OC)c1,58.9% (active)
10,CN1OC(COC(=O)c2ccc(Cl)cc2)CC1c1ccccc1 (centres undefined),37.4%
11,CCc1ccc2oc(=O)cc(CN3CCCCC3C)c2c1 (centres undefined),54.9% (active)
12,CCn1c(SC)nc(O)c(C(c2ccc(OC)c(O)c2)c2c(O)nc(SC)n(CC)c2=O)c1=O,23.3%
13,NS(=O)(=O)c1ccc(Nc2nc(-c3ccccc3)cs2)cc1,58% (active)
14,COC(=O)c1ccccc1Oc1c(F)c(F)nc(N2CCOCC2)c1F,45.2%
15,C=CCn1c(COc2cccc3cccnc23)nnc1SCC(=O)OC,-306%
16,O=C(CSc1nc2c(cnn2-c2ccc(F)cc2)c(=O)[nH]1)N1CCCCCC1,1.3%
17,CC(=O)c1cc2c(cc1NC(=O)CN1CCCCCC1)OCO2,0.4%
18,Nc1nc2n(n1)C(c1ccco1)CC(c1ccc(Cl)c(Cl)c1)N2 (centres undefined),50% (active)
19,O=S(=O)(c1cccc2nonc12)N1CCN(c2cccc(Cl)c2)CC1,12.3%
20,CCOCCc1c(O)nc(SCC(=O)NCc2ccco2)[nH]c1=O,-8.3%
21,Cc1nnc(SCC(=O)Nc2ncc3c(n2)CC(C)(C)CC3=O)s1,22.5%
22,CC(=O)OCc1cc(=O)n(C)c(=O)n1C,-5.9%
23,Cc1c(-c2ccccc2)cn2c1-c1ccc(C)n1CC2,-10.8%
24,CC(C)Nc1ncnc2c1nnn2Cc1ccccc1,-0.4%
25,COc1ccc(C(=O)NC(=S)NNC(=O)CCc2ccccc2)cc1,33.8%

row,SMILES,inhibition
1,Cc1nn(C)c(Oc2ccc(Cl)cc2)c1C=O,0%
2,CCCS(=O)(=O)N1CCC(C(=O)NCCc2ccc(OC)c(OC)c2)CC1,-5.4%
3,CCCn1c(=O)c2ccccc2n2c(SCC(=O)/C(C#N)=C(\C)N)nnc12,14.3%
4,Cc1ccc(S(=O)(=O)NCC(=O)N2CCN(c3ccccn3)CC2)cc1,5.3%
5,CCc1nnc(NS(=O)(=O)c2ccc(N=Cc3c(C)[nH]n(-c4ccc(C)cc4)c3=O)cc2)s1,17%
6,N#CC(=C1CCCC1)c1nc(-c2ccc(Cl)cc2)cs1,-6.8%
7,Cc1nc2nc3c(cn2n1)C(=O)CC(c1ccccc1)C3 (centres undefined),65.6% (active)
8,Cc1cccc2c1N(CC(=O)OC(C)C)C(=O)C2=O,8%
9,Cc1nnc(SCC(N)=O)n1CC1CCCO1 (centres undefined),0.5%
10,Cc1cc(C(=O)NCCCc2ccccc2)no1,2.4%
11,O=C(NCCCn1ccnc1)Nc1ccc(Cl)cc1Cl,97.7% (active)
12,O=c1oc2cc(O)ccc2cc1-c1ccc(F)cc1,27.8%
13,CCOC(=O)N1CCN(C(=O)c2cnc3n(c2=O)CCS3)CC1,-13.7%
14,O=S(=O)(NCC1CCCO1)c1ccc2ccccc2c1 (centres undefined),-199%
15,CCSc1nc(=S)n(CC)c(C)c1C(C)=O,-26.9%
16,CCC(C)NC(=O)CSC1=Nc2ccccc2C2=NC(CCC(=O)NCc3ccco3)C(=O)N12 (centres undefined),67.8% (active)
17,CCC(=O)Oc1cccc(C(=O)Nc2ccc(-c3nnc(-c4ccco4)o3)cc2)c1,53.3% (active)
18,CC(C)(CNCC(O)c1ccccc1)N1CCOCC1 (centres undefined),-3.5%
19,O=C(O)C1CC=C(Cl)CC1C(=O)NCc1ccccc1 (centres undefined),13.8%
20,CC(=O)CCS(=O)(=O)c1ccc(C)c(C)c1,-62.6%
21,CCCCOc1ccc(C(=O)NCc2ccncc2)cc1,58.4% (active)
22,CCOC(=O)CSc1ncc(-c2cccc(Cl)c2)cn1,14.2%
23,COc1cccc(N(CC(=O)Nc2cccc(F)c2)S(C)(=O)=O)c1,45.4%
24,Cc1nc(NC(=O)CCC(=O)O)sc1C(=O)N(C)C,24.5%
